Measurements: PubChem BioAssay AID1578 (Sanford-Burnham Center for Chemical Genomics, 2009)
About 3,000 (1%) of roughly 290,000 compounds were called active. Rule as the data show it: active = inhibition mostly above about 36% (no sharp cut-off); inactive = mostly below about 34%. Shown is part of a subset that was picked to be rich in actives.

experiment: inhibition of NOD1-driven NF-kB reporter – cell-based, luminescence, uHTS, primary screen (AID 1578); conditions: NOD1-driven NF-kB luciferase reporter cells, at 4 µM, active compounds read high;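 also: HEK-293T reporter cells stimulated with the NOD1 agonist gamma-tri-DAP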

inhibition, inactive:
O=C(Nc1ccccc1C(=O)NCc1ccccc1)c1ccco1 -14.6%
COc1ccc(/C(N)=N/OC(=O)CC2CCCCC2)cc1OC -10.9%
Cc1c(C(=O)N2CCCCC2)sc(NC(=O)c2ccco2)c1C#N -0.9%
O=C(O)CSCC(=O)NCc1csc2ccc(Cl)cc12 0.3%
CCOC(=O)c1sc2nc[nH]c(=O)c2c1C 4.3%
COc1ccccc1NC(=O)/C=C/c1ccc(OC)c(S(=O)(=O)N2CCOCC2)c1 -9.3%
COC(=O)C1(c2ccccc2)NC(c2cccs2)C2C(=O)N(C)C(=O)C21 (stereo not drawn) -15.5%
COCCN1C(=O)c2cc(C(=O)Nc3cccc(F)c3)ccc2C1Nc1cccc(F)c1 (stereo not drawn) 2.2%
C/C(CS(=O)(=O)c1ccccc1)=N\O -22.4%
COc1ccc(NC(=O)NCc2ccco2)cc1OC -24.4%
CCc1ccc2c(c1)C1(NN=C(c3ccc(C)cc3)S1)C(=O)N2 (stereo not drawn) 15.2%
COc1cc2c(cc1OC)C(c1ccc(-c3ccc(Cl)c(Cl)c3)o1)=NCC2 63.1%
CCn1c(SCC(=O)N/N=C/c2ccccc2OCC(=O)O)nnc1-c1ccccc1 -7.7%
Cc1ccccc1-n1nc2c(c1NC(=O)C(C)C)CS(=O)(=O)C2 -6.5%
COCCCNC(=S)N1CCN(S(C)(=O)=O)CC1 -18.9%
CN1CCN(c2ccccc2NC(=S)NC(=O)c2cc3ccccc3o2)CC1 5.8%
O=C(O)c1ccc(COc2ccc3c(c2)CCC3)cc1 -2.9%
O=C(Cn1nnc(-c2cc(C(F)(F)F)cc(C(F)(F)F)c2)n1)NNC(=S)Nc1ccc(Cl)cc1 10.2%
COc1ccc(C2(c3ccc(OC)cc3)NC(=O)N(CC(=O)Nc3ccccc3C(F)(F)F)C2=O)cc1 -18.1%
Cc1ccc(C(=O)NCc2ccc(F)cc2)cc1NC1=NC2CS(=O)(=O)CC2S1 (stereo not drawn) -41.2%
COc1ccc2[nH]c3c(c2c1)CCC/C3=N\N -3.8%
COc1ccc(CCNC(=O)CC2SC(=NCCC(C)C)NC2=O)cc1OC (stereo not drawn) -12.2%
COc1cc(/C=C2\CC/C(=C\c3cc(OC)c(OC)c(OC)c3)C2=O)cc(OC)c1OC 23%

inhibition, active:
COc1ccc2cc(CCl)c(Cl)nc2c1 70.1%
Cc1ccc(N=Nc2c(N)[nH]n3c(=O)cc(-c4ccccc4)nc23)cc1 76%
N#C/C(=C(/O)c1ccc([N+](=O)[O-])s1)c1nc2ccccc2[nH]1 71.6%
N#Cc1ccc(-c2nc3cc(C#N)c(C#N)cc3nc2-c2ccccc2)cc1C#N 48.5%
CCCc1ccc(-c2ccc(/C=C/C(=O)O)cc2)nc1 76.4%
